Here are results for 37 compounds from PubChem BioAssay (NCATS).

Values joined by “and” are separate entries in the source; they are usually repeats but may differ in a detail not shown here. Equal values may be shown once. Records with an inconclusive call do not appear. Active and inactive are the calls of the source. The call rests on the fitted dose curve; in most records, active means well fitted inhibition curve with a large enough effect; inconclusive means small, poorly fitted or top-dose-only effect; inactive means flat fitted curve, though single readings scatter. Where a SMILES comes first, the peptide text is derived from it. Bridges are numbered along the chain shown (N, C = ends). [ ]: non-standard residue; d: D form. The star is where a group is joined. X2 = CC[C@H](C)CCCCC(=O)*; Dab = NCC[C@H](N)C(=O)O
On the % scale 0 is the no-effect control and ±100 the full control effect; potency means the concentration at half of the fitted maximal effect.

In this assay the test system is KB-3-1. Nature of the assay: Cytotoxic Profiling of Annotated Libraries Using Quantitative High-Throughput Screening (AID 1296008). Further: nearly all actives have a fitted effect of over 60% in size. The conditions noted are these: Five cell lines viability, CellTiter-Glo ATP luminescence, 48-72 h; max response: hits give low values. An outline of the steps: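 Cytotoxicity was measured as CellTiter-Glo ATP luminescence, read after 10 min at room temperature. Compound treatment of the cells lasted 48 or 72 hr at 37 degrees Celsius in a qHTS format.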
For `CN1CCc2c(c3ccccc3n2Cc2ccccc2)C1`, the max response is 8.09% (inactive).

Turning to `O=C1CCC(c2ccccc2)(C2CCN(Cc3ccccc3)CC2)C(=O)N1` (configuration not stated), the max response was 17.5% (inactive).

In the case of `C[S+](C)CCC(N)C(=O)O` (configuration not stated), the max response is 3.56% (inactive).

As to `CC(=O)N[C@@H]([C@@H](O)[C@H](O)[C@H](O)CO)[C@@H](O)CC(=O)C(=O)O`, the max response is 10.5% (inactive).

Consider `CC(C)(C)CC(C)(C)c1cc(Cc2cc(C(C)(C)CC(C)(C)C)cc(-n3nc4ccccc4n3)c2O)c(O)c(-n2nc3ccccc3n2)c1`, for which the max response was -2.05% (inactive).

On to `CC1(C)[C@@H]2CC[C@@]1(C)[C@H](OC(=O)CSC#N)C2`, for which the max response was 3.19% (inactive).

Consider `C[C@H](O)CN(C)C`, for which the max response is 10.7% (inactive).

As for `CC[C@H](C)CCCCC(=O)N[C@@H](CCN)C(=O)N[C@H](C(=O)N[C@@H](CCN)C(=O)N[C@H]1CCNC(=O)[C@@H]([C@H](C)O)NC(=O)[C@H](CCN)NC(=O)[C@H](CCN)NC(=O)[C@H](CC(C)C)NC(=O)[C@@H](CC(C)C)NC(=O)[C@H](CCN)NC1=O)[C@@H](C)O` (X2-[Dab]T[Dab][Dab][Dab][dL]L[Dab][Dab][dT]; lactam 4-C), the max response was -9.96% (inactive).

`O=C1c2c(O)cccc2[C@H]([C@@H]2O[C@H](CO)[C@@H](O)[C@H](O)[C@H]2O)c2cc(CO)cc(O)c21`: the max response is 8.29% (inactive).

Turning to `Cc1ncc(COP(=O)(O)O)c(CN)c1O`, the max response is -6.16% (inactive).

With `O=P(O)(O)OP(=O)(O)O`, the max response was -8.71% (inactive).

For `c1ccc2c(c1)OCC(CN1CCCCC1)O2` (configuration not stated), the max response was -16% (inactive).

As for `CC1=CC(=C(c2ccc(N)cc2)c2ccc(N)cc2)C=CC1=N`, the Potency is 10.3 µM (active).

With `CC1CCC(NC(=O)N(CCCl)N=O)CC1` (configuration not stated), the max response is 8.06% (inactive).

For `Cc1cc2nc3c(=O)[nH]c(=O)nc-3n(C[C@H](O)[C@H](O)[C@H](O)COP(=O)(O)OP(=O)(O)OC[C@H]3O[C@@H](n4cnc5c(N)ncnc54)[C@H](O)[C@@H]3O)c2cc1C`, the max response was -11% (inactive).

With `C[C@@](Cc1ccc(O)c(O)c1)(NN)C(=O)O`, the max response is 2.59% (inactive).

As for `CC12CCC(C1)C(C)(C)C2=O` (configuration not stated), the max response is 3.69% (inactive).

As for `O=C(O)CC/C=C\CC[C@@H]1[C@@H](N2CCCCC2)[C@@H](O)C[C@@H]1OCc1ccc(-c2ccccc2)cc1`, the max response was -15.9% (inactive).

Turning to `CC1=CC(=O)NS(=O)(=O)O1`, the max response was -8.51% (inactive).

As for `CCCCC/C=C\CCC(=O)N[C@H]1[C@H](Oc2c3cc4cc2Oc2ccc(cc2Cl)[C@@H](O[C@@H]2O[C@H](CO)[C@@H](O)[C@H](O)[C@H]2NC(C)=O)[C@@H]2NC(=O)[C@H](NC(=O)[C@@H]4NC(=O)[C@H]4NC(=O)[C@@H](Cc5ccc(c(Cl)c5)O3)NC(=O)[C@H](N)c3ccc(O)c(c3)Oc3cc(O)cc4c3)c3ccc(O)c(c3)-c3c(O[C@H]4O[C@H](CO)[C@@H](O)[C@H](O)[C@@H]4O)cc(O)cc3[C@@H](C(=O)O)NC2=O)O[C@H](CO)[C@@H](O)[C@@H]1O`, the max response was -12.7% (inactive).

For `CNC(=O)OCc1cccc(COC(=O)NC)n1`, the max response was 2.4% (inactive).

On to `CO[C@H]1O[C@@H]2O[C@@]3(C)CC[C@H]4[C@H](C)CC[C@@H]([C@H]1C)[C@@]24OO3`, for which the max response is 1.88% (inactive).

As for `NC(=O)CC[C@@H]1NC(=O)[C@H](Cc2ccccc2)NC(=O)[C@H](Cc2ccc(O)cc2)NC(=O)[C@@H](N)CSSC[C@@H](C(=O)N2CCC[C@H]2C(=O)N[C@@H](CCCN=C(N)N)C(=O)NCC(N)=O)NC(=O)[C@H](CC(N)=O)NC1=O`, the max response was 22.3% (inactive) and -14.9% (inactive).

With `CSc1nc2cc(Oc3cccc(Cl)c3Cl)c(Cl)cc2[nH]1`, the max response is -1.84% (inactive).

Turning to `NC(=S)N=Nc1ccc(NN=C(N)N)cc1`, the max response is -12.2% (inactive).

With `NC(N)=NCC1COC2(CCCCC2)O1` (configuration not stated), the max response is 1.43% (inactive).

On to `CCN(CC)CCCC(C)Nc1cc(/C=C/c2ccccc2Cl)nc2cc(Cl)ccc12` (configuration not stated), for which the max response is 0.54% (inactive).

With `CC1C(=O)CC2C3(C)CCC2(C(C)C(=O)O)C(=O)C13` (configuration not stated), the max response was 5.4% (inactive).

`Oc1cc(O)cc(O)c1`: the max response was 3% (inactive).

With `COc1ccc(C(=O)/C(Br)=C\C(=O)O)cc1`, the max response is 19.2% (inactive).

On to `CCCCC[C@H](O)/C=C/[C@H]1[C@H](O)CC(=O)[C@@H]1CCCCCCC(=O)O`, for which the max response was 3.75% (inactive).

Turning to `O=C(O)[C@H]1C(=CCO)O[C@H]2CC(=O)N12`, the max response was 8.73% (inactive).

For `O=C(/C=C/c1cccc(F)c1)NC1CC1`, the max response is -16.5% (inactive).

Turning to `CC(C)CCC[C@@H](C)[C@H]1CC[C@H]2[C@@H]3CC=C4C[C@@H](O)CC[C@]4(C)[C@H]3CC[C@]12C`, the max response is -10.6% (inactive).

Turning to `O=C(OC[C@H]1O[C@](O)(COC(=O)c2cccnc2)[C@@H](OC(=O)c2cccnc2)[C@@H]1OC(=O)c1cccnc1)c1cccnc1`, the max response is -13.5% (inactive).

In the case of `C=O`, the max response was 3.28% (inactive).

With `COc1cc(NCCCC(C)N)c2ncccc2c1` (configuration not stated), the max response was -4.33% (inactive).
